Data reported in PubChem BioAssay (EPA / NIEHS).
Results filed as inconclusive are left out. Calls of active or inactive are those of the source. The calls were made as follows, unless noted: active = hit-call score of the fitted dose curve at least 0.9, where 1 is the maximum; inactive = score below 0.9.

Tests used:
[1] = CCTE_Shafer_MEA_dev_firing_rate_mean: CCTE's Neural Network Formation Assay for Mean Firing Rate, Shafer Lab (AID 2284031)
In short: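 Primary rat cortical neurons on 48-well MEA plates, exposed from plating day 0 with dosing renewed on DIV 5 and 9. Mean well firing rate over active electrodes, recorded days 5, 7, 9, 12, summarised as trapezoidal AUC.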

[2] = CCTE_Shafer_MEA_dev_per_burst_spike_percent: CCTE's Neural Network Formation Assay for Percent of Spikes in a Burst, Shafer Lab (AID 2284032);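 also: fitted as a decrease in burst spike percentage below DMSO baseline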
In short: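 Rat primary cortical neurons on 16-electrode MEA wells, dosed from plating day 0 for 12 days with renewal on DIV 5 and 9; spikes-in-bursts percentage averaged over bursting electrodes, collapsed as AUC across days 5, 7, 9, 12; loss direction versus DMSO.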

[3] = CCTE_Shafer_MEA_dev_active_electrodes_number: CCTE's Neural Network Formation Assay for Number of Active Electrodes, Shafer Lab (AID 2284040; active = hit-call score of the fitted dose curve at least 0.9, where 1 is the maximum;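 also: potency for loss of active electrodes versus DMSO so lower counts are hits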)
In short: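 Primary rat cortical neurons on 16-electrode MEA wells, exposed from day 0 through day 12 with compound renewed at DIV 5 and 9 feeds. Active electrodes (mean firing ≥5 spikes/min) counted at DIV 5, 7, 9, 12; trapezoidal AUC across days, loss-of-signal versus DMSO.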

[4] = CCTE_Shafer_MEA_dev_burst_rate: CCTE's Neural Network Formation Assay for Burst Rate, Shafer Lab (AID 2284042)
In short: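 Primary rat cortical neurons on PEI-coated 48-well MEA plates (laminin added with cells at plating) (16 electrodes/well), exposed from plating to day 12, dosing renewed at DIV 5 and 9. Burst rate averaged over active electrodes, recorded DIV 5, 7, 9, 12, summarized as AUC; loss versus DMSO.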

[5] = CCTE_Shafer_MEA_dev_bursting_electrodes_number: CCTE's Neural Network Formation Assay for Number of Bursting Electrodes, Shafer Lab (AID 2284043; active = hit-call score of the fitted dose curve at least 0.9, where 1 is the maximum;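 also: potency is for loss of bursting electrodes relative to DMSO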)
In short: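 Primary rat cortical neurons plated on 16-electrode MEA wells, exposed from day 0 with compound renewed at DIV 5 and 9. Electrodes bursting ≥1 burst per 2 min counted on days 5, 7, 9 and 12; trapezoidal AUC across days, fitted for loss versus DMSO.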

[6] = CCTE_Shafer_MEA_dev_per_burst_interspike_interval: CCTE's Neural Network Formation Assay for Burst Interspike Interval, Shafer Lab (AID 2284044);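 also: mean spike spacing inside bursts as AUC over recordings on days 5 7 9 12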
In short: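 Spontaneous activity of maturing rat cortical networks is recorded on DIV 5, 7, 9 and 12 under chronic compound exposure beginning at plating. Endpoint: burst interspike interval well-mean, collapsed into trapezoidal AUC and fitted in the negative direction relative to DMSO.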

[7] = CCTE_Shafer_MEA_dev_burst_duration_mean: CCTE's Neural Network Formation Assay for Mean Burst Duration, Shafer Lab (AID 2284045)
In short: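 Primary rat cortical neurons on 48-well 16-electrode MEA plates, exposed from day 0 with renewal at DIV 5 and 9; spontaneous activity recorded on days 5, 7, 9, 12. Well-mean burst duration across bursting electrodes, collapsed as trapezoidal AUC; DMSO baseline.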

[8] = CCTE_Shafer_MEA_dev_interburst_interval_mean: CCTE's Neural Network Formation Assay for Mean Interburst Interval, Shafer Lab (AID 2284046);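 also: well-mean interburst interval of bursting electrodes as AUC over four recording days; curve fitted for decrease in interburst interval relative to DMSO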
In short: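 Recordings on days 5, 7, 9 and 12 give well-mean interburst interval across actively bursting electrodes, summarized as area under the curve. Cultures: rat cortical neurons, continuous exposure from day 0, compound renewed at feeds; decrease analyzed versus DMSO.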

[9] = CCTE_Shafer_MEA_dev_inter_network_spike_interval_mean: CCTE's Neural Network Formation Assay for Mean Inter-network Spike Interval, Shafer Lab (AID 2284047)
In short: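 Primary rat cortical neurons on 16-electrode MEA wells, exposed from plating day 0 through DIV 12, compound renewed at DIV 5 and 9 media changes. Mean interval between network-spike peaks recorded DIV 5, 7, 9, 12; collapsed as trapezoidal AUC, fitted downward versus DMSO.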

[10] = CCTE_Shafer_MEA_dev_network_spike_number: CCTE's Neural Network Formation Assay for Number of Network Spikes, Shafer Lab (AID 2284048)
In short: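 Primary rat cortical neurons on PEI/laminin 48-well MEA plates, dosed from plating day 0 for 12 days, renewed at DIV 5 and 9. Network spike counts recorded DIV 5, 7, 9, 12, collapsed as trapezoidal AUC; DMSO baseline.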

[11] = CCTE_Shafer_MEA_dev_network_spike_peak: CCTE's Neural Network Formation Assay for Mean Number of Electrodes in Network Spike, Shafer Lab (AID 2284049);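 also: fitted for loss of signal meaning fewer electrodes in network spikes than DMSO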
In short: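 Network-spike peak electrode count from recordings on days 5, 7, 9 and 12 was combined as trapezoidal area under the curve. Rat cortical cultures were treated continuously from plating, with compound renewed at each feed (DIV 5, 9); fits versus DMSO.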

[12] = CCTE_Shafer_MEA_dev_spike_duration_mean: CCTE's Neural Network Formation Assay for Mean Spike Duration, Shafer Lab (AID 2284051);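 also: mean network spike duration pooled as area under curve over DIV 5 to 12 recordings; potency for a decrease in mean network spike duration versus DMSO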
In short: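 Primary rat cortical neurons on 16-electrode MEA wells (PEI-coated, laminin in plating drop), exposed from plating through DIV 12 with compound renewed at DIV 5 and 9. Mean network-spike duration recorded DIV 5, 7, 9, 12; trapezoidal AUC across days, DMSO baseline.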

[13] = CCTE_Shafer_MEA_dev_per_network_spike_spike_number_mean: CCTE's Neural Network Formation Assay for Mean Number of Spikes in a Network Spike, Shafer Lab (AID 2284053);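 also: fitted as decrease in spikes per network spike relative to DMSO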
In short: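 Primary rat cortical neurons on 48-well, 16-electrode MEA plates were exposed from plating to DIV 12, with dosing renewed on DIV 5 and 9. Spikes per network spike (0.05 s peak window) were recorded on DIV 5, 7, 9 and 12 and collapsed as trapezoidal AUC versus DMSO.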

[14] = CCTE_Shafer_MEA_dev_per_network_spike_spike_percent: CCTE's Neural Network Formation Assay for Percent of Spikes in a Network Spike, Shafer Lab (AID 2284054)
In short: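 Rat primary cortical neurons were grown on 48-well MEA plates (16 electrodes/well), exposed from plating day 0 through day 12, with treatment renewed on DIV 5 and 9. Percent of spikes within 0.05 s network-spike peaks was measured, summarised as AUC across days 5, 7, 9, 12.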

[15] = CCTE_Shafer_MEA_dev_LDH: CCTE's Lactate Dehydrogenase Assay for Cytotoxicity in the Neural Network Formation Assay, Shafer Lab (AID 2284068; active = hit-call score of the fitted dose curve at least 0.9, where 1 is the maximum;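 also: exposure for twelve days from plating with re-dosing on DIV 5 and 9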)
In short: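 Primary rat cortical neurons were plated on PEI/laminin MEA plates and exposed from day 0 for twelve days, with compound renewed at DIV 5 and 9. Cytotoxicity was determined by spectrophotometric LDH assay relative to DMSO.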

[16] = CCTE_Shafer_MEA_dev_AB: CCTE's Alamar Blue Assay for Cytotoxicity in the Neural Network Formation Assay, Shafer Lab (AID 2284083; active = hit-call score of the fitted dose curve at least 0.9, where 1 is the maximum;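 also: twelve days of exposure from plating with re-dosing on DIV 5 and 9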)
In short: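 Primary rat cortical neurons on PEI-coated 48-well MEA plates, 1.5 x 10^5 cells/well in laminin drop; compound exposure from day 0 of plating for twelve days, renewed at medium changes on DIV 5 and 9. Viability read as resazurin reduction by fluorescence, relative to DMSO.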

[17] = CCTE_Shafer_MEA_dev_mutual_information_norm: CCTE's Neural Network Formation Assay for Mutual Information Normalization, Shafer Lab (AID 2284091);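 also: mutual information between electrodes summarised as area under curve across four recording days; potency is for a decrease in mutual information relative to DMSO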
In short: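 Primary rat cortical neurons on PEI-coated 48-well MEA plates, 1.5 x 10^5 cells/well, exposed from day 0 through day 12 with re-dosing at DIV 5 and 9. Mutual information between electrodes recorded days 5, 7, 9, 12; trapezoidal AUC, loss-of-signal fit versus DMSO.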

[18] = CCTE_Mundy_HCI_Cortical_Synap_Neur_Matur_NeuriteSpotCountPerNeuriteLength: CCTE's Synaptogenesis and Neurite Maturation Assay in rat cortical cells for Neurite Spot Count per Neurite Length, Mundy Lab (AID 2284210)
In short: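 Rat primary cortical cultures, AraC added at DIV 5 to suppress glia; chemical exposure from DIV 7 to DIV 12. Fixed cells stained for MAP2 and synaptophysin plus Hoechst; synaptophysin puncta per neurite length quantified by high-content imaging, relative to DMSO.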

[19] = CCTE_Mundy_HCI_Cortical_Synap_Neur_Matur_BPCount: CCTE's Synaptogenesis and Neurite Maturation Assay in rat cortical cells for Branch Point Count, Mundy Lab (AID 2284211)
In short: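 Rat primary cortical cultures, AraC added DIV 5; chemicals dosed DIV 7 through DIV 12. Fixed cells stained for MAP2, synaptophysin and Hoechst; neurite branch points counted by automated high-content imaging, fitted relative to DMSO.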

[20] = CCTE_Mundy_HCI_Cortical_Synap_Neur_Matur_NeuriteLength: CCTE's Synaptogenesis and Neurite Maturation Assay in rat cortical cells for Neurite Length, Mundy Lab (AID 2284214)
In short: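 Rat primary cortical cultures, AraC added DIV 5, dosed DIV 7 through DIV 12 […]. Fixed, MAP2/synaptophysin immunostained with Hoechst; neurite length by high-content imaging, fitted in positive direction versus DMSO.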

[21] = CCTE_Mundy_HCI_Cortical_Synap_Neur_Matur_NeuriteSpotCountPerNeuron: CCTE's Synaptogenesis and Neurite Maturation Assay in rat cortical cells for Neurite Spot Count per Neuron Count, Mundy Lab (AID 2284215)
In short: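 Developing rat cortical neurons, with glia suppressed by AraC, are exposed to chemicals from DIV 7 to DIV 12. Automated fluorescence imaging of MAP2-labelled neurites and synaptophysin puncta yields a count per neuron, normalised against DMSO wells.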

[22] = CCTE_Mundy_HCI_Cortical_Synap_Neur_Matur_SynapseCount: CCTE's Synaptogenesis and Neurite Maturation Assay in rat cortical cells for Synapse Count, Mundy Lab (AID 2284218)
In short: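 Rat primary cortical cultures, AraC at DIV 5, chemical dosing DIV 7 to DIV 12 (288.33 h). Fixed cells stained for MAP2, synaptophysin and Hoechst; synapses per neuron counted by high-content imaging, loss of signal versus DMSO.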

[23] = CCTE_Mundy_HCI_Cortical_Synap_Neur_Matur_NeuriteCount: CCTE's Synaptogenesis and Neurite Maturation Assay in rat cortical cells for Neurite Count, Mundy Lab (AID 2284222)
In short: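 Rat primary cortical cells; AraC added at DIV 5, chemicals dosed with media change at DIV 7 through DIV 12. MAP2/synaptophysin/Hoechst immunostaining, high-content imaging of neurite number; fitted relative to DMSO.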

[24] = CCTE_Mundy_HCI_Cortical_Synap_Neur_Matur_CellBodySpotCount: CCTE's Synaptogenesis and Neurite Maturation Assay in rat cortical cells for Cell Body Spot Count, Mundy Lab (AID 2284223)
In short: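 Chemicals were applied to AraC-treated rat primary cortical cells at DIV 7 and measured at DIV 12. Fixed cells were labelled for MAP2, synaptophysin and nuclei, and high-content imaging gave cell body synaptophysin spot counts per neuron relative to DMSO.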

[25] = CCTE_Mundy_HCI_Cortical_Synap_Neur_Matur_NeuronCount: CCTE's Synaptogenesis and Neurite Maturation Assay in rat cortical cells for Neuron Count, Mundy Lab (AID 2284242; active = hit-call score of the fitted dose curve at least 0.9, where 1 is the maximum;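 also: hits reduce neuron count versus DMSO baseline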)
In short: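 Rat primary cortical cells, AraC added at DIV 5, dosed with media change from DIV 7 to DIV 12. Fixed, Hoechst-stained and immunolabelled for MAP2 and synaptophysin; neuron number counted by high-content imaging, loss fitted versus DMSO.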

Measured: AC50

[O]=[V]([OH])([OH])[OH]
inactive: [1] | [4] | [6] | [7] | [8] | [9] | [10]
active: [2] 15 µM | [3] 15 µM | [5] 9.39 µM | [11] 10.7 µM | [12] 15 µM | [13] 13.9 µM | [14] 15 µM | [15] 24.3 µM | [16] 28 µM | [17] 4.55 µM | [18] 40.2 µM | [19] 12.2 µM | [20] 27 µM | [21] 11.6 µM | [22] 15.4 µM | [23] 78.5 µM | [24] 44.3 µM | [25] 19.6 µM
